Here are results for four compounds from PubChem BioAssay.

A short description of test [1]: viability loss in pontine glioma line – cell-based, SU-DIPG-XXV, MIPE5.0, CellTiter-Glo, qHTS, dose response (AID 1347065; cut-off not given, nearly all actives have AC50 up to about 26 µM;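 note: cells exposed to compound for 48 hours before ATP readout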). The note with it: CellTiter-Glo ATP luminescence. On the technique in general: ATP-based viability assays read luminescence as a measure of living cells.
The nature of test [2]: SU-DIPG-VI glioma cell viability, MIPE4.0 library, CellTiter-Glo luminescence, qHTS (AID 1347066; cut-off not given, nearly all actives have AC50 up to about 30 µM;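 note: cells exposed to compound for 48 hours before readout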). The note with it: CellTiter-Glo ATP luminescence.
Test [3] in a line: JHH-DIPG-1 glioma cell viability, MIPE5.0 library, CellTiter-Glo luminescence, qHTS (AID 1347067; cut-off not given, nearly all actives have AC50 up to about 26 µM;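 note: cells exposed to compound for 48 hours before readout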). The settings on record: JHH-DIPG-1 glioma viability, CellTiter-Glo ATP luminescence.
Test [4] in a line: SU-DIPG-XXV glioma cell viability, MIPE5.0 library, qHTS (AID 1347068; cut-off not given, nearly all actives have IC50 up to about 30 µM). Background: In qHTS, concentration-response curves come from the screen itself.
Test [5] can be described thus: sensitizers of A549 cells to miR-34 induction, primary screen, imaging, A549 dox-inducible miR-34, nuclei and caspase counts (AID 1347080;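 active = compounds whose cell count with miR-34 switched on is under 0.7 times the count with it off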). The settings on record: A549 miR-34 inducible, Hoechst nuclei count, 48 h.
Test [6] can be described thus: phospholipid biosynthesis inhibitors in animal cells, primary screen, cell-based, LOPAC library, screen 4 (AID 1347384; call rule not given here). The note with it: phospholipid biosynthesis inhibition screen, at 10 µM.
Test [7] is described as follows: survival rescue of mitochondrial mutant cells in low glucose, primary screen, MELAS cybrids, Rieske KO mouse fibroblasts, CellTiter-Glo (AID 1508586;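 active = mean z-score across replicates of 1.96 or higher in either the MELAS or the Rieske mutant cell line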;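 note: z relative to plate mean and SD of compound and empty wells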).
Test [8] is described as follows: viability rescue of complex I mutant cybrids, primary screen, cell-based, galactose medium, ATP luminescence (AID 1645843;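 active = z-score of at least 1.8 in each of two replicates, scored against plate mean and spread of sample wells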;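 note: positive z means more ATP and so rescue of galactose-driven cybrid death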). The note with it: complex I mutant cybrid cells, 72 h, stronger effect = higher value.
The nature of test [9]: modifiers of HSF1 nuclear foci, imaging, Selleck Cancer Library (AID 1347162; in the data active = plate-normalised HSF1 focus index below about 0.46). The settings on record: human cells, at 10 µM; SSMD: measured here: HSF1 foci SSMD mean; cell count: measured here: cell number; plate-normalised HSF1 focus index: stronger effect = lower value.
Test [10] in a line: ovarian cancer cell viability with rucaparib, profiling panel, oncology-focused library, rucaparib conditional (AID 1508598). The settings on record: patient-derived ovarian cancer cells, CellTiter-Glo viability, 144 h, stronger effect = lower value.
The target in test [11] is NAD(+) hydrolase SARM1 (Homo sapiens) (UniProt Q6SZW1). Description: SARM1 TIR NADase inhibitors, cell lysate, NAD-Glo luminescence (AID 1508614;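 active = compound whose remaining NAD level is above about 45 nM, limit read from the data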;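 note: higher remaining NAD means stronger inhibition of SARM1 NADase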). The settings on record: SAM-TIR HEK293T lysate NADase, at 1 µM, stronger effect = higher value.
NAD(+) hydrolase SARM1 (Homo sapiens), sequence (Q6SZW1 whole entry, looked up, the tested form may be a part): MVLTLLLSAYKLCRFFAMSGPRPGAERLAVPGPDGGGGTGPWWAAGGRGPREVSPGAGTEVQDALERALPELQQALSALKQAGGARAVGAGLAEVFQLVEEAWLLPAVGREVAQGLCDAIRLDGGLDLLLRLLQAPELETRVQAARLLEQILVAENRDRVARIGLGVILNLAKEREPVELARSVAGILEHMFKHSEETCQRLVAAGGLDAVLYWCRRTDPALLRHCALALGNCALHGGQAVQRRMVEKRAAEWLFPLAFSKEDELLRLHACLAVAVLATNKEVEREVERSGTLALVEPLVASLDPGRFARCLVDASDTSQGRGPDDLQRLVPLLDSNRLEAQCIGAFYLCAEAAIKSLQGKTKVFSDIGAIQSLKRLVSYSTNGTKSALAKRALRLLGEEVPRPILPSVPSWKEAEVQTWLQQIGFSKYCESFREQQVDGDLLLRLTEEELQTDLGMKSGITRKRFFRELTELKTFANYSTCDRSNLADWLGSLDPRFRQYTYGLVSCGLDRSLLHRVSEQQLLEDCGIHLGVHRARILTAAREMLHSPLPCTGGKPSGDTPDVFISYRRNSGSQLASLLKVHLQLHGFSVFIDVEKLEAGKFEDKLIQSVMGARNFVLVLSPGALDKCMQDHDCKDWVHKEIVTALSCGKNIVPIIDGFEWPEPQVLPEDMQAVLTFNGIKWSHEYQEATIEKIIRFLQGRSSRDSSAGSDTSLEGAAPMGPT
Test [12] deals with Mitogen-activated protein kinase 7 (Homo sapiens) (UniProt Q13164). In words: ERK5 transactivation activators in reporter cells, primary screen, cell-based, HTS (AID 1508626;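 active = luciferase signal above three times the same-plate solvent-only control wells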;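 note: luciferase driven by Gal4-ERK5 fusion binding five Gal4 sites before minimal TATA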). The settings on record: HeLa Gal4-ERK5 transactivation, 18 h, at 5 µM, stronger effect = higher value.
Mitogen-activated protein kinase 7 (Homo sapiens), sequence (Q13164 whole entry, looked up, the tested form may be a part): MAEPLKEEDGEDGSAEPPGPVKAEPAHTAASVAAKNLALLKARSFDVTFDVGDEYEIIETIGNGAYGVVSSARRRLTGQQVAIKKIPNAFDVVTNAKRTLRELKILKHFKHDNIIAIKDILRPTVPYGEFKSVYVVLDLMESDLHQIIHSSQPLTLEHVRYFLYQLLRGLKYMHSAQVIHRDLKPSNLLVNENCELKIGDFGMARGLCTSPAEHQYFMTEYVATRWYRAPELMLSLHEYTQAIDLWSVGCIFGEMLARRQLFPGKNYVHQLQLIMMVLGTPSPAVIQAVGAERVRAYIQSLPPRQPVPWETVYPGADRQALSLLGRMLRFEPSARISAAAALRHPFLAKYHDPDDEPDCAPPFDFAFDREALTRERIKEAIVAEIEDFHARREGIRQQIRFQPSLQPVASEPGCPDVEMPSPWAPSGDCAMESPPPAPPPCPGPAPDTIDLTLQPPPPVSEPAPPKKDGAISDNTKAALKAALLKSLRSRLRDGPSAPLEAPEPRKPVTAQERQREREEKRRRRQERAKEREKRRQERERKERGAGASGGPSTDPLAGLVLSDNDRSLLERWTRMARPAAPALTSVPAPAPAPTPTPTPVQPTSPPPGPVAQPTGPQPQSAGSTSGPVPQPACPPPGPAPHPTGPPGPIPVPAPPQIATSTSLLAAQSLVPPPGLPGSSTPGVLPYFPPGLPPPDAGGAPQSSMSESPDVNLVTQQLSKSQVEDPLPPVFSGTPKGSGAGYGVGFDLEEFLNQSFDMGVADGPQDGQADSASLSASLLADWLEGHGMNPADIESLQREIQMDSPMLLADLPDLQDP
Where [13] appears, read: stronger effect = lower value, cell number ratio, induced over uninduced.
Setting [14] is: measured here: relative caspase fold change +Dox/-Dox.
The mark [15] stands for this setting: measured here: total cells with miR-34 induction, stronger effect = lower value.
Where [16] appears, read: measured here: total cells without miR-34 induction.
[17] abbreviates: MELAS cybrid survival, CellTiter-Glo 48 h, stronger effect = higher value.
The mark [18] stands for this setting: Rieske KO mouse fibroblast survival, CellTiter-Glo 72 h.

Values joined by “and” are separate entries in the source; they are usually repeats but may differ in a detail not shown here. Identical values can stand only once. Records with an inconclusive call do not appear. Active and inactive are the calls of the source.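 Rule for the calls, unless noted: active = normalized viability below 100% at a tested concentration; inactive = the rest.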

As for `CCCN[C@H]1CCc2nc(N)sc2C1`, the call in [1], in [2], in test [3], in test [4] and in test [6] was inactive. Besides, the fold change in test [5] (setting [13]) is 0.926 (inactive) and 0.917 (inactive); in test [5] (setting [14]) it was 0.996 and 1.3. Moreover, the cell count in test [5] (setting [15]) was 7940 and 9730; in test [5] (setting [16]), 8570 and 10600. Also, the z-score in [7] (setting [17]) was 0.752 (inactive) and 0.407 (inactive); in test [7] (setting [18]) it was 0.13 and -0.361; in test [8], 0.97 (inactive).
For the compound `CN(C)CC/C=C1/c2ccccc2COc2ccc(CC(=O)O)cc21`, the result in [1], in [2], in test [3] and in test [4] was inactive. Besides, the fold change was 0.88 (inactive) in [5] (setting [13]) and 0.692 in [5] (setting [14]). The cell count in test [5] (setting [15]) was determined as 9640; in test [5] (setting [16]), 10900. The z-score in test [7] (setting [17]) was 0.699 (inactive) and 0.823 (inactive); in [7] (setting [18]), -0.41 and 0.615; in test [8], 0.505 (inactive).
The viability is a read-out of living cells in per cent, often relative to untreated cells. As for `Cc1nc(-c2ccc(OCC(C)C)c(C#N)c2)sc1C(=O)O`, the call in [1], in test [2], in test [3] and in test [4] was inactive. The fold change in test [5] (setting [13]) was 0.998 (inactive) and 0.915 (inactive); in test [5] (setting [14]) it was 0.915 and 0.811. The cell count in [5] (setting [15]) was 8870 and 7400; in [5] (setting [16]), 8880 and 8080; in test [9], 6840. This compound gave an SSMD in test [9] of 1.2. Moreover, the plate-normalised HSF1 focus index in test [9] is 1.06 (inactive). In addition, the values for the z-score in test [7] (setting [17]) and in test [7] (setting [18]) were 0.976 (inactive) and 0.13, respectively. Further, the viability in [10] (at 0.000305 µM, OCI-C5x cells, with rucaparib 10 µM, 100% = cells with rucaparib alone) was 118% (inactive); in test [10] (at 0.000305 µM, OCI-C5x cells, without rucaparib), 111% (inactive); in test [10] (at 0.000305 µM, OCI-P5x cells, with rucaparib 20 µM, 100% = cells with rucaparib alone), 91.2% (active); in test [10] (at 0.000305 µM, OCI-P5x cells, without rucaparib) it was 99.9% (active); in test [10] (at 0.00122 µM, OCI-C5x cells, with rucaparib 10 µM, 100% = cells with rucaparib alone), 115% (inactive); in test [10] (at 0.00122 µM, OCI-C5x cells, without rucaparib), 122% (inactive). Moreover, the viability in [10] (at 0.00122 µM, OCI-P5x cells, with rucaparib 20 µM, 100% = cells with rucaparib alone) was 102% (inactive); in test [10] (at 0.00122 µM, OCI-P5x cells, without rucaparib), 99.6% (active); in test [10] (at 0.00488 µM, OCI-C5x cells, with rucaparib 10 µM, 100% = cells with rucaparib alone) it was 112% (inactive); in test [10] (at 0.00488 µM, OCI-C5x cells, without rucaparib) it was 109% (inactive); in test [10] (at 0.00488 µM, OCI-P5x cells, with rucaparib 20 µM, 100% = cells with rucaparib alone) it was 109% (inactive); in test [10] (at 0.00488 µM, OCI-P5x cells, without rucaparib) it was 100% (inactive). The viability was 111% (inactive) in [10] (at 0.0195 µM, OCI-C5x cells, with rucaparib 10 µM, 100% = cells with rucaparib alone); 110% (inactive) in [10] (at 0.0195 µM, OCI-C5x cells, without rucaparib); 105% (inactive) in test [10] (at 0.0195 µM, OCI-P5x cells, with rucaparib 20 µM, 100% = cells with rucaparib alone); 104% (inactive) in test [10] (at 0.0195 µM, OCI-P5x cells, without rucaparib); 109% (inactive) in test [10] (at 0.0781 µM, OCI-C5x cells, with rucaparib 10 µM, 100% = cells with rucaparib alone); 112% (inactive) in test [10] (at 0.0781 µM, OCI-C5x cells, without rucaparib). The viability was 104% (inactive) in test [10] (at 0.0781 µM, OCI-P5x cells, with rucaparib 20 µM, 100% = cells with rucaparib alone); 108% (inactive) in test [10] (at 0.0781 µM, OCI-P5x cells, without rucaparib); 110% (inactive) in test [10] (at 0.313 µM, OCI-C5x cells, with rucaparib 10 µM, 100% = cells with rucaparib alone); 109% (inactive) in test [10] (at 0.313 µM, OCI-C5x cells, without rucaparib); 97.1% (active) in [10] (at 0.313 µM, OCI-P5x cells, with rucaparib 20 µM, 100% = cells with rucaparib alone); 109% (inactive) in test [10] (at 0.313 µM, OCI-P5x cells, without rucaparib). Also, the viability in test [10] (at 1.25 µM, OCI-C5x cells, with rucaparib 10 µM, 100% = cells with rucaparib alone) was 108% (inactive); in test [10] (at 1.25 µM, OCI-C5x cells, without rucaparib), 118% (inactive); in [10] (at 1.25 µM, OCI-P5x cells, with rucaparib 20 µM, 100% = cells with rucaparib alone), 102% (inactive); in [10] (at 1.25 µM, OCI-P5x cells, without rucaparib) it was 109% (inactive); in [10] (at 5 µM, OCI-C5x cells, with rucaparib 10 µM, 100% = cells with rucaparib alone), 118% (inactive); in test [10] (at 5 µM, OCI-C5x cells, without rucaparib), 134% (inactive). Also, the viability is 103% (inactive) in test [10] (at 5 µM, OCI-P5x cells, with rucaparib 20 µM, 100% = cells with rucaparib alone) and 108% (inactive) in test [10] (at 5 µM, OCI-P5x cells, without rucaparib). Further, the remaining NAD in test [11] is 10 nM (inactive).
`COc1ccc(CCN(C)CCCC(C#N)(c2ccc(OC)c(OC)c2)C(C)C)cc1OC` (stereo not drawn): the outcome in test [1], in [2], in test [3], in test [4] and in test [6] was inactive. In addition, the z-score in [7] (setting [17]) is -1.23 (inactive) and 0.18 (inactive) and -0.391 (inactive); in test [7] (setting [18]) it was -2.03 and 0.282 and -0.248. In addition, in [11], the remaining NAD was 10 nM (inactive). Moreover, the luciferase signal in test [12] was 96 AU (inactive).
